For orientation: AC50 means the concentration at which the activity in the assay is half-maximal.

SMILES strings stand for the structures. Results filed as inconclusive are left out. Activity calls are given as the source filed them. How the source made its calls: active means hit-call score of the fitted dose curve at least 0.9, where 1 is the maximum; inconclusive means response in the unintended direction; inactive means score below 0.9.

This is an account of results in PubChem BioAssay AID2283304 (EPA ToxCast).

Sequence of rat Galanin Receptor, Galr1 (gene 50577) (Q62805 whole entry, looked up): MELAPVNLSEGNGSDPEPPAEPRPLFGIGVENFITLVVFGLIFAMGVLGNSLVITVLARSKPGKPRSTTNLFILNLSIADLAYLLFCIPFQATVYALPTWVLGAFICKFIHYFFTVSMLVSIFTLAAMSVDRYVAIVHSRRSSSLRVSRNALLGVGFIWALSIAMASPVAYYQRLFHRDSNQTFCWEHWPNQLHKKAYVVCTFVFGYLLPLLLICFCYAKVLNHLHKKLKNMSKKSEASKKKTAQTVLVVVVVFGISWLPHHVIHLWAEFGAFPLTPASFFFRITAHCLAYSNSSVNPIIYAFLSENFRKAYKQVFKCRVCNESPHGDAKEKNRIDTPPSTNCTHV

The target in this test is rat Galanin Receptor, Galr1 (gene 50577) (UniProt Q62805). The test is described as follows: NVS_GPCR_rGalanin: NovaScreen (NVS) G Protein-Coupled Receptor Assay for rat Galanin Receptor. The procedure:
NVS_GPCR_rGalanin is a biochemical, single-readout assay that uses extracted gene-proteins from Rat brain membranes in a tissue-based cell-free assay. Measurements were taken 2 hours after chemical dosing in a 96-well plate.NVS_GPCR_rGalanin is one of one assay component(s) measured or calculated from the NVS_GPCR_rGalanin assay. It is designed to make measurements of radioligand binding, a form of binding reporter, as detected with scintillation counting signals by Filter-based radiodetection technology.Data from the assay component NVS_GPCR_rGalanin was analyzed into 1 assay endpoint. This assay endpoint, NVS_GPCR_rGalanin, was analyzed in the positive analysis fitting direction relative to DMSO as the negative control and baseline of activity. Using a type of binding reporter, loss-of-signal activity can be used to understand changes in the binding as they relate to the gene Galr1. Furthermore, this assay endpoint can be referred to as a primary readout, because the performed assay has only produced 1 assay endpoint. To generalize the intended target to other relatable targets, this assay endpoint is annotated to the gpcr intended target family, where the subfamily is rhodopsin-like receptor.
Binding assays used specific radioligands (tritiated, iodinated) with non-radioactive competitive displacement ligands in agonist or antagonist protocols (as indicated) and various reference compounds and inhibitors to titrate specific binding to receptors and transporters. Most enzyme assays (CYPs, kinases, phosphatases, proteases, HDACs) used recombinant protein and specific substrates (fluorescence mostly, some colorimetric and radioactive) and inhibitors, followed by a biochemical separation of substrate and product. All assays for the biochemical HTS were initially run in duplicate at a single concentration (10 uM for CYP450 assays and 25 uM for all others). Assay-chemical combinations meeting a pre-defined threshold (e.g., 30% inhibition and other criteria defined below) were then run in singleton concentration-response format with maximum concentration of 20 uM for CYPs and 50 uM for all others. Each assay was run with positive and negative controls, and concurrent controls on every plate. The follow-up (secondary) screen tested active chemical-pairs in concentration series, as well as a few additional assays not tested in the primary screen, some selected negative inactives, and several cases re-run in the concentration series for confirmatory purposes.
Turning to `CC(C)=CCCC(C)=CC=O`, the call was inactive. `CC(C)(c1ccccc1)c1ccc(O)c(C(C)(C)c2ccccc2)c1`: the compound was called inactive. On the same count and under the same terms, the value for `CCCCCCCCCCO` was “inactive”; that for `CCCCc1ccc2c(n1)[C@@H](c1ccc(OC)cc1C[C@H](C)C(=O)O)[C@H](C(=O)O)[C@H]2c1ccc2c(c1)OCO2` was “inactive”; that for `CCCCCCCCCCC` was “inactive”. On the same count and under the same terms, under `O=c1ccc2ccccc2o1` stands “inactive”. On the same count and under the same terms, the value for `O=C(O)C1C(C(=O)O)C2(Cl)C(Cl)=C(Cl)C1(Cl)C2(Cl)Cl` (stereo unspecified) was “inactive”; that for `COS(C)(=O)=O` was “inactive”. In the case of `CC(C)NCC(O)c1ccc(O)c(O)c1` (stereo unspecified), the compound was classed as inactive. `Cc1cc(O)ccc1Cl`: the call was inactive.

On to `c1ccc2c(c1)-c1cccc3c1c-2cc1ccccc13`, for which the compound was called inactive. Regarding `C=CCC1=C(C)C(OC(=O)C2C(C=C(C)C)C2(C)C)CC1=O` (stereo unspecified), the compound was called inactive. Regarding `CCN1CCC2(CC1)COc1cc3c(cc12)N(C(=O)c1ccc(-c2ccc(-c4nnc(C)o4)cc2C)cc1)CC3`, the outcome was inactive.

In the case of `CCC[CH2][Sn]([Cl])([CH2]CCC)[CH2]CCC`, the concentration at half-maximal activity (AC50) is 3.99 µM (active).

With `Cc1cccc(C)c1O`, the result was inactive. For `CN(C)C(=O)Cl`, the compound was called inactive.
